These results are taken from PubChem BioAssay AID485270 (The Scripps Research Institute Molecular Screening Center, 2010).

In all, about 330,000 compounds went through this assay and about 5,800 (1.8%) were called active. No stated cut-off is given here; in the data, active means inhibition mostly above about 38% (no sharp cut-off); inactive means mostly below about 40%. Shown is part of a subset that was picked to be rich in actives.

Orexin/Hypocretin receptor type 1 (Homo sapiens), sequence (O43613 whole entry, looked up): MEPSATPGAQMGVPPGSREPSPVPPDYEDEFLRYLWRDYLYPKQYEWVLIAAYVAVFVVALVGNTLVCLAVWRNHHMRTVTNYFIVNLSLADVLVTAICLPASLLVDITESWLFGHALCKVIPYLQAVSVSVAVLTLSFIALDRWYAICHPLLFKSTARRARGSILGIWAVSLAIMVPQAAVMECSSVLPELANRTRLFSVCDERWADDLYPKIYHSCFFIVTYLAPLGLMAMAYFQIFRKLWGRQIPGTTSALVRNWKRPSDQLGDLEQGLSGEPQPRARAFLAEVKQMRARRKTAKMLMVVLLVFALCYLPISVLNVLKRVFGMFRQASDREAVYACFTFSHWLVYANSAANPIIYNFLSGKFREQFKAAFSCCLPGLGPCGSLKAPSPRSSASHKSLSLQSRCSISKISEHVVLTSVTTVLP

The experiment has as its target Orexin/Hypocretin receptor type 1 (Homo sapiens) (UniProt O43613). Briefly: antagonists of human orexin 1 receptor (OX1R) (AID 485270).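 Further: 0% = agonist challenge alone and 100% = reference antagonist.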 The following applies: OX1R-expressing cells, FRET antagonist read-out; at 6.6 µM; stronger effect = higher value.
One may read the inhibition as the relative decrease from the control value, in per cent. Take `Cc1noc(C)c1NC(=O)Nc1ccc2c(c1)C(=O)N([C@H](C)CO)C[C@H](C)[C@@H](CN(C)C(=O)Nc1ccc(C(F)(F)F)cc1)O2`: the inhibition was 7.42% (inactive).

For the compound `CC(C)OC(=O)c1cc(NC(=O)C2C3CCC(O3)C2C(=O)O)cc(C(=O)OC(C)C)c1` (stereo not drawn), the inhibition was 8.17% (inactive).

Take `COc1ccc(N(C)C(=O)CCS(=O)(=O)c2cccc3nsnc23)cc1`: the inhibition was 128% (active).

In the case of `COc1cc(Cl)c(C)cc1NC(=O)CSc1nnc(-c2cccnc2)n1Cc1ccco1`, the inhibition was 15.5% (inactive).

In the case of `COc1ccc(CNC(=O)COC(=O)c2sccc2C)cc1OC`, the inhibition was 3.49% (inactive).

Take `Cc1ccc(C(=O)Cn2cc([N+](=O)[O-])nc2C)cc1`: the inhibition was 16.2% (inactive).

For `O=C(Cc1c(F)cccc1Cl)Nc1ccc(-n2cnnn2)cc1`, the inhibition is 3.25% (inactive).

With `CC(=O)N1CCN(C(=O)c2cccc(S(=O)(=O)Nc3ccc(C)cc3)c2)CC1`, the inhibition was -3.44% (inactive).

With `Cc1cccn2c(=O)c3cc(C#N)c(=NC(=O)c4cccnc4)n(CC4CCCO4)c3nc12` (stereo not drawn), the inhibition is 123% (active).

For `CC[C@]12c3[nH]c4ccc(Cl)cc4c3CCN1C(=O)[C@@H](CC(=O)NCCCOC)C[C@@H]2C(=O)N1CCN(C(=O)C2CC2)CC1`, the inhibition is -3.2% (inactive).

On to `COc1cccc(/C=N/Nc2ncc(C(F)(F)F)cc2Cl)c1O`, for which the inhibition was 9.55% (inactive).

On to `C=CCC[C@H](Cc1ccc(F)cc1)C(=O)OC[C@@H](Cc1c[nH]c2ccccc12)NC(=O)[C@H](CC=C)CC(=O)N[C@H](CO)Cc1ccccc1`, for which the inhibition was 3.33% (inactive).

With `Cc1ccnc(-n2sc3ccccc3c2=O)n1`, the inhibition was 15.6% (inactive).

As for `c1ccc(-c2nc(NCc3ccco3)c3ccccc3n2)cc1`, the inhibition was 81.6% (active).

In the case of `O=C1c2cccc3cccc(c23)C(=O)N1c1cccc(O)c1`, the inhibition is 26.1% (inactive).

Take `O=C(C1CC1)N1N=C2CCCCC2C1(O)C(F)(F)F` (stereo not drawn): the inhibition was 5.9% (inactive).

`O=C1[C@@H](c2ccccc2)[C@@H](c2ccccc2)N1c1cccnc1`: the inhibition was 26% (inactive).

For `CCCN(C(=O)CSc1nnc(N)s1)c1c(N)n(Cc2ccccc2)c(=O)[nH]c1=O`, the inhibition is 2.18% (inactive).

Take `O=C(C1CCC1)N1CCN(S(=O)(=O)c2ccc([N+](=O)[O-])cc2)CC1`: the inhibition is 43.9% (active).

Take `COc1ccc(OC)c(NC(=O)C2CCCN2S(=O)(=O)c2cccc3nsnc23)c1` (stereo not drawn): the inhibition is 44.2% (active).

As for `CC[n+]1cc(C)ccc1/C=C/c1ccc(N(C)C)cc1`, the inhibition is 52.2% (active).

With `Cc1ccccc1NCC(=O)N/N=C\c1ccc([N+](=O)[O-])s1`, the inhibition is 20.9% (inactive).

As to `COc1ccc(CCNC(=O)COC(=O)c2ncc(Cl)c(Cl)c2Cl)cc1OC`, the inhibition was 9.72% (inactive).

As to `CCOC(=O)Cc1ncccc1C(=O)Nc1ccc(OC)cc1`, the inhibition was 25.1% (inactive).

Turning to `CNC(=O)c1cc2c(ccc3ccccc32)oc1=N`, the inhibition was 50.1% (inactive).

On to `COc1ccc(C(CNC(=O)c2ccc(S(=O)(=O)Nc3ccccc3C)cc2)N2CCOCC2)cc1` (stereo not drawn), for which the inhibition was 8.1% (inactive).

On to `Cc1ccc(S(=O)(=O)NC[C@H]2O[C@@H](n3cnc4c(N)ncnc43)[C@H](O)[C@@H]2O)s1`, for which the inhibition was -6.3% (inactive).

`O=C(N/N=C/c1cc(Br)c(O)c([N+](=O)[O-])c1)C(O)(c1ccccc1)c1ccccc1`: the inhibition is 28.3% (inactive).

On to `CCCCCCSc1ccc([C@@H]2[C@H]3C(=O)N(CC)C(=O)[C@H]3[C@]3(C(=O)OC)CCCCN23)cc1`, for which the inhibition was 3.69% (inactive).

In the case of `Cc1ccc(OCC(=O)Nc2ccccc2C(=O)NC2CC2)cc1`, the inhibition was 7.7% (inactive).

Consider `Oc1ccc(N=Nc2nccs2)c(O)c1`, for which the inhibition is 58.9% (active).

On to `C=CCn1c(SCc2c(C(=O)OC)sc(N)c2C(=O)OC)nnc1-c1ccc(Cl)cc1`, for which the inhibition is 45.4% (active).

For the compound `CN1C(=O)/C(=C\c2cc(Br)cs2)c2ccccc21`, the inhibition was 63.8% (active).

Consider `CCOC(=O)C1=C(C)N(C[C@@H]2CC[C@@H](Cc3ccc(-c4ccccc4)cc3)O2)C(=O)NC1c1ccc([N+](=O)[O-])cc1` (stereo partly drawn), for which the inhibition was 5.68% (inactive).

In the case of `CC[C@@]1(C(=O)OC)N[C@H](CN(C)C(C)=O)[C@@H]2C(=O)N(C)C(=O)[C@@H]21`, the inhibition is 1.97% (inactive).

As to `CCCOc1ccc(/C(O)=C2/C(=O)C(=O)N(CCN(C)C)C2c2ccc(OC)c(OC)c2)cc1` (stereo not drawn), the inhibition is 31.1% (inactive).

As for `CCN1C[C@@H]2[C@@H]3C(=O)N(Cc4ccccc4)C(=O)[C@@H]3[C@](Cc3ccccc3)(C(=O)OC)N2C1=NC1CCCCC1`, the inhibition was 5.88% (inactive).

In the case of `O=C(CSCc1ccccc1)Nc1ccccc1`, the inhibition was 4.92% (inactive).

With `O=C(CN1C(=O)c2cccc3cccc(c23)C1=O)N1CCCCC1`, the inhibition was 79.7% (active).

In the case of `O=C(COc1ccc(F)cc1Br)NCC1COc2ccccc2O1` (stereo not drawn), the inhibition was 7.79% (inactive).

As to `COc1cc(C(=O)OCc2cc(=O)n3ccsc3n2)ccc1OC(C)C`, the inhibition was 8.65% (inactive).

In the case of `C=CCn1c(SCC(=O)NCc2ccccc2)nnc1-c1cc(Br)ccc1O`, the inhibition was 13.4% (inactive).

On to `CN(C(=O)CSc1nnc(-c2c[nH]c3ccccc23)o1)C1CCS(=O)(=O)C1` (stereo not drawn), for which the inhibition was 16.6% (inactive).

As for `O=C(NN=C1CCC(=NNC(=O)c2cccnc2)CC1)c1cccnc1`, the inhibition was 1.73% (inactive).

With `COc1ccc(NC(=O)C2CCCN(S(=O)(=O)c3cccc4cccnc34)C2)cc1` (stereo not drawn), the inhibition is 4.36% (inactive).

On to `COc1ccc(/C=C/C(=O)Nc2ccc(C34CC5CC(CC(O)(C5)C3)C4)cc2)cc1OC`, for which the inhibition was 18.9% (inactive).

As to `COc1ccc(C(=O)NCCc2ccc(S(N)(=O)=O)cc2)cc1OC`, the inhibition was 17.6% (inactive).

On to `COc1cc(C(=S)N2CCOCC2)cc(OC)c1OC(=O)c1cc([N+](=O)[O-])cc([N+](=O)[O-])c1`, for which the inhibition is 66.5% (inactive).

As for `O=C(Cn1cnc2c(OCc3ccccc3)ncnc21)NCc1nc2ccccc2[nH]1`, the inhibition was 14.3% (inactive).

In the case of `O=c1[nH]c(-c2ccccc2)c(-c2ccccc2)[nH]1`, the inhibition is 8.25% (inactive).

With `CCOC(=O)[C@H]1[C@H]2COc3ccccc3[C@@H]2N2C(=O)CN(Cc3ccccc3)C(=O)[C@@]12C`, the inhibition was 11.5% (inactive).

For the compound `COc1cc(OC)cc(-c2sc3ccc(OC)cc3c2-c2ccc3cc[nH]c3c2)c1`, the inhibition was 18.3% (inactive).

Take `O=C(Nc1ncc([N+](=O)[O-])s1)C1COc2ccccc2O1` (stereo not drawn): the inhibition is 57.4% (active).

Take `CC(C)CC[n+]1ccn(C2=C([O-])c3ccccc3C(=O)/C2=N\S(=O)(=O)c2ccccc2)c1`: the inhibition is 79.9% (active).

With `CC(=O)Nc1ccc(NC(=O)CSCc2cnn(-c3ccccc3)c2-n2cccc2)cc1`, the inhibition was 39.8% (active).

Take `c1ccc2c(CSCc3nc4ccccc4[nH]3)cccc2c1`: the inhibition is 90.8% (active).

In the case of `CCC1C(=O)c2ccccc2N(C)C1=O` (stereo not drawn), the inhibition was 17.9% (inactive).

For `O=C(O)c1ccccc1CSc1nc2ccccc2s1`, the inhibition is 5.76% (inactive).

Consider `CC1(C(=O)N/N=C/c2cc3c(cc2Br)OCO3)CC1(Br)Br` (stereo not drawn), for which the inhibition was 26.7% (inactive).

As to `Cc1ccc(N2C(=O)N3[C@@H]4c5ccccc5OC[C@@H]4[C@@H](c4ccccc4)[C@@]3(C)C2=O)cc1`, the inhibition is 4.13% (inactive).

For `COc1ccc(C(=O)NC2CC(C)(C)Cc3c2cnn3-c2ccccc2)c(OC)c1` (stereo not drawn), the inhibition was 34.6% (inactive).

Regarding `COc1cccc(NC(=O)CSc2nnc(C3CCCCC3)n2N)c1`, the inhibition is 6.23% (inactive).

For the compound `C=CCC[C@@H](Cc1ccc(F)cc1)C(=O)OC[C@@H](C)NC(=O)[C@H](CC=C)CC(=O)N(CCO)Cc1ccccc1`, the inhibition was 7.32% (inactive).

For `C=CC1=C(C(=O)O)N2C(=O)[C@@H](NC(=O)/C(=N\OCC(=O)O)c3csc(N)n3)[C@H]2SC1`, the inhibition is 9.76% (inactive).

With `Cc1c(NC(=S)Nc2ccccc2)c(=O)n(-c2ccccc2)n1C`, the inhibition was 6.12% (inactive).

On to `O=C(CSc1nccn1-c1cccc(F)c1)NC1CCCC1`, for which the inhibition is 1.88% (inactive).

In the case of `Cc1ccc(NC(=O)CSc2nn3c(=O)c(C)nnc3s2)cc1Cl`, the inhibition was 53.8% (active).

For `NCC(=O)c1cccc2ccc[n+]([O-])c12`, the inhibition was 10.5% (inactive).

As to `CCN(C(=O)COC(=O)CCC(=O)c1cccs1)C1CCCCC1`, the inhibition was 3.19% (inactive).

With `CCn1c(C)nc2c1C(=O)c1ccccc1C2=O`, the inhibition is 99.7% (active).

As for `Cc1c(NC(=O)Nc2ccccc2Cl)sc(=S)n1C`, the inhibition is 12.2% (inactive).

As for `CN1C(=O)/C(=N/OC(=O)c2ccccc2Br)c2ccccc21`, the inhibition was 14% (inactive).

As to `CCOC(=O)CSc1nc(C)cc2c1C(=O)OC2`, the inhibition is 5.73% (inactive).

Regarding `COc1cccc(CNC(C)C(=O)Nc2ccc(S(=O)(=O)N3CCCC3)cc2)c1` (stereo not drawn), the inhibition was 2.03% (inactive).

For the compound `COc1cc(Cl)ccc1OCc1cc(C(=O)N2CC[C@@H]3CCCC[C@H]3C2)no1`, the inhibition was -0.82% (inactive).

`CCN(CC)S(=O)(=O)c1ccc(N2CCCC2)c(NC(=O)c2ccc([N+](=O)[O-])o2)c1`: the inhibition was 25.5% (inactive).

In the case of `CN(C)CCNC(=O)c1[nH]nc2c1CCc1ccccc1-2`, the inhibition was 3.78% (inactive).

As to `CN[C@H](C(=O)NC[C@H]1O[C@@H](n2cnc3c(N)ncnc32)[C@H](O)[C@@H]1O)[C@@H](C)OCc1ccccc1`, the inhibition is 5.21% (inactive).

`COc1cccc(NC(=O)CN(C)C(=O)c2ccccc2CCc2ccccc2)c1`: the inhibition was 67.5% (active).

`O=C(O)c1cccc(NC(=S)N/N=C/c2c[nH]c3ccccc23)c1`: the inhibition is 18.9% (inactive).

In the case of `CC(=O)c1ccc(-c2nnc(CCC(=O)N(C)Cc3cnc4ccccn34)o2)s1`, the inhibition is 40.1% (active).

Regarding `Cc1cccc(N2O[C@H]3C=CC2CCCC3)n1`, the inhibition was 3.41% (inactive).

For `Cc1cc(NC(=O)CSc2nnnn2-c2ccc(F)cc2)no1`, the inhibition is 10.1% (inactive).

Consider `CC(=O)Nc1ccc(S(=O)(=O)Nc2ccc(N3CCCCC3)cc2)cc1`, for which the inhibition was 16.6% (inactive).

Turning to `CC(=O)NC(CC(=O)Nc1ccc(S(=O)(=O)N2CCOCC2)cc1)c1ccccc1` (stereo not drawn), the inhibition was 6.07% (inactive).

Consider `COc1cc(C2CC(=O)Oc3cc(OC)c(OC)c(OC)c32)cc(OC)c1OC` (stereo not drawn), for which the inhibition was 5.32% (inactive).

For `c1ccc2c(CCN3CCNC[C@H]3Cc3cccc4ccccc34)cccc2c1`, the inhibition was 3.65% (inactive).

For the compound `COc1ccc(N2CCN(c3ccc([N+](=O)[O-])cc3Cl)CC2)cc1`, the inhibition is 11.7% (inactive).
